# From the supplement of paper PMC11732987, “Enantioselective OTUD7B fragment discovery through chemoproteomics screening and high-throughput optimisation” (Communications Chemistry, 2025)
# A number with no mark means an inactive call.
# Experiments:
# Test in all cases: log2 ratio of Biotin-Ahx-Ub-VS probe labelling (fragment/DMSO); higher = less target engagement (more negative = stronger competition), active = hit call of the paper (q ≤ 0.05, log2 ratio ≤ -1)
# Conditions in all cases: compound concentration: 200 uM; treatment time: 3 h
# USP19 = biological target: T1, USP19 (UniProt O94966)
# T1 sequence (whole entry): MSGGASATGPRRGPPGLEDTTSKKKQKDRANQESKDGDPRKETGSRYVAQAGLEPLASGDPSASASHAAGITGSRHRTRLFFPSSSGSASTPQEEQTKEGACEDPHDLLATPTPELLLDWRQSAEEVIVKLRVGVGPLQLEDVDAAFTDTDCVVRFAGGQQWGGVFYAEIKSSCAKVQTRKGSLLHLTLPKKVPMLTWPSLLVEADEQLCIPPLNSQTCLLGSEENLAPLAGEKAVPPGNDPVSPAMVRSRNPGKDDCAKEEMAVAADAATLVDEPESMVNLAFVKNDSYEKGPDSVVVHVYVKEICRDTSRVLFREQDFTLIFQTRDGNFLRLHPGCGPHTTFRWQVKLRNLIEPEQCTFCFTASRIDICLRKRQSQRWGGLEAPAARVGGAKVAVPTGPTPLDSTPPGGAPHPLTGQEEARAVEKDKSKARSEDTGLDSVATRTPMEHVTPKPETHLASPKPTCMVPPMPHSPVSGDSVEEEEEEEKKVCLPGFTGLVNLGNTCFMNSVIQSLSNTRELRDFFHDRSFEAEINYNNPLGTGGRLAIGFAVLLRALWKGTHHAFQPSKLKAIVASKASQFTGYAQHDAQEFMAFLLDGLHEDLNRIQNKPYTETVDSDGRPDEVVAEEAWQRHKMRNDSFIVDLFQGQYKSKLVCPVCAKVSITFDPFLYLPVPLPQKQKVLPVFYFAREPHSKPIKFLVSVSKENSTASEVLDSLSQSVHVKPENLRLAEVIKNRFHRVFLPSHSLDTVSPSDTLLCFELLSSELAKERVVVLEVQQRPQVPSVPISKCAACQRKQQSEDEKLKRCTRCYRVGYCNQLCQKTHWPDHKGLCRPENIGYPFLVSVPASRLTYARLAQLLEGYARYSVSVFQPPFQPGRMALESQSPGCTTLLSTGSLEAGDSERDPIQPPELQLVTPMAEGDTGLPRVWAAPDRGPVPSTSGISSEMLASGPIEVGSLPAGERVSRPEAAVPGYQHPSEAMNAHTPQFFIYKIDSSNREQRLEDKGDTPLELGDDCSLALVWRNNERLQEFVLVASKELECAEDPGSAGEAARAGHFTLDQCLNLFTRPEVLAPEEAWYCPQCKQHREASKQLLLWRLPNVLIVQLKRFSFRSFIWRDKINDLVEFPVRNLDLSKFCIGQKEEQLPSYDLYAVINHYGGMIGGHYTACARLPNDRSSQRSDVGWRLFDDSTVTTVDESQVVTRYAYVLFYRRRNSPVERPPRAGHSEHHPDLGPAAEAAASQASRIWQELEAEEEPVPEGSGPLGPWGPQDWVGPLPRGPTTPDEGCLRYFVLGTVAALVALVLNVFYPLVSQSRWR
# Summary of the method: (§1)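 HEK293T lysate, 495 µg per sample in Tris/CHAPS/IGEPAL buffer with protease inhibitors, was treated in triplicate with fragment at 200 µM or vehicle for 3 h and then with Biotin-Ahx-Ub-VS at 0.5 µM final for 1 h. Labelled DUBs were NeutrAvidin-enriched, digested with LysC and trypsin, and run by diaPASEF LC-MS/MS. Spectronaut label-free quantities were global-median-normalised, and values are average log2 fragment/vehicle ratios by unpaired t-test on proteins with ≥2 unique peptides.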
# USP22 = biological target: T2, USP22 (UniProt Q9UPT9)
# T2 sequence (whole entry): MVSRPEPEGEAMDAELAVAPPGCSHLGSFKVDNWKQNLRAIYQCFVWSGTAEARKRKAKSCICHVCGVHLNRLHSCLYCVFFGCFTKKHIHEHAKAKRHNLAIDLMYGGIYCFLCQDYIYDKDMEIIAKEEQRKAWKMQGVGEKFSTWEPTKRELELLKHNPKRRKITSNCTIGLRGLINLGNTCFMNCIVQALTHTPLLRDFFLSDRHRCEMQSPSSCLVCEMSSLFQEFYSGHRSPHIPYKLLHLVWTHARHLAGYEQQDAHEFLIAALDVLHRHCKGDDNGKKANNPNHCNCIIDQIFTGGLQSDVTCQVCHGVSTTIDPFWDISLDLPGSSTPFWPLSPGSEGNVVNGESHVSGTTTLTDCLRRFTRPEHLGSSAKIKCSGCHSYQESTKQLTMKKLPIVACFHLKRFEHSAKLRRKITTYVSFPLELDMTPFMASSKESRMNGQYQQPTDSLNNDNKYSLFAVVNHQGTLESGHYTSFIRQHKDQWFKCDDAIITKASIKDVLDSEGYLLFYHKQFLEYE
# Summary of the method: as §1
# USP24 = USP24 (UniProt Q9UPU5)
# Summary of the method: as §1
# USP25 = biological target: T3, USP25 (UniProt Q9UHP3)
# T3 sequence (whole entry): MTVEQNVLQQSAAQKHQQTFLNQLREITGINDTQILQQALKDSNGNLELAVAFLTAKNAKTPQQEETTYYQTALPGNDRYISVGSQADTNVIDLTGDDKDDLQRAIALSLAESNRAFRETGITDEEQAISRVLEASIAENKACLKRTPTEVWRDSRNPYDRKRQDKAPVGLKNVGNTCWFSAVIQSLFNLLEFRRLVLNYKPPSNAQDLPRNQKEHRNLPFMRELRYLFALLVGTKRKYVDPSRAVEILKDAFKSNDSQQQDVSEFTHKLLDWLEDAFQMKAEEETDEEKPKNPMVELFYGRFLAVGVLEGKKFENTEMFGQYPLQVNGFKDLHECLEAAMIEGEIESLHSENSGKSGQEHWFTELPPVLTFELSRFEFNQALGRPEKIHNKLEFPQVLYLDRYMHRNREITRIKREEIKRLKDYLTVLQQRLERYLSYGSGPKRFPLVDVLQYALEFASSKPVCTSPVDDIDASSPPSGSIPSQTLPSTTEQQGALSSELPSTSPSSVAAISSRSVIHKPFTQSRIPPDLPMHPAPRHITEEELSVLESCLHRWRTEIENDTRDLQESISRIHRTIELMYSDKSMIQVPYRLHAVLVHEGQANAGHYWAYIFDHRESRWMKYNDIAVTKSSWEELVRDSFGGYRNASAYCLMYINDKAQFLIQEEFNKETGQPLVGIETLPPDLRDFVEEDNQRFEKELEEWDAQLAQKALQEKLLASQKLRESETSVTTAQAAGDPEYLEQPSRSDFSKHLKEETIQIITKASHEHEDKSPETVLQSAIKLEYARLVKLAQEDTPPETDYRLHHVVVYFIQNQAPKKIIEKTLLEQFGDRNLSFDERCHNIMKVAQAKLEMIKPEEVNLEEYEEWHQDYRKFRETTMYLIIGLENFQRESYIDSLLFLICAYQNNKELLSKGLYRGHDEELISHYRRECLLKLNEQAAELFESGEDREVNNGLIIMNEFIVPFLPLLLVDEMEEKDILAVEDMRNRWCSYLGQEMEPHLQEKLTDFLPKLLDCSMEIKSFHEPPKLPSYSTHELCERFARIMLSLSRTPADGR
# Summary of the method: as §1
# USP28 = biological target: T4, USP28 (UniProt Q96RU2)
# T4 sequence (whole entry): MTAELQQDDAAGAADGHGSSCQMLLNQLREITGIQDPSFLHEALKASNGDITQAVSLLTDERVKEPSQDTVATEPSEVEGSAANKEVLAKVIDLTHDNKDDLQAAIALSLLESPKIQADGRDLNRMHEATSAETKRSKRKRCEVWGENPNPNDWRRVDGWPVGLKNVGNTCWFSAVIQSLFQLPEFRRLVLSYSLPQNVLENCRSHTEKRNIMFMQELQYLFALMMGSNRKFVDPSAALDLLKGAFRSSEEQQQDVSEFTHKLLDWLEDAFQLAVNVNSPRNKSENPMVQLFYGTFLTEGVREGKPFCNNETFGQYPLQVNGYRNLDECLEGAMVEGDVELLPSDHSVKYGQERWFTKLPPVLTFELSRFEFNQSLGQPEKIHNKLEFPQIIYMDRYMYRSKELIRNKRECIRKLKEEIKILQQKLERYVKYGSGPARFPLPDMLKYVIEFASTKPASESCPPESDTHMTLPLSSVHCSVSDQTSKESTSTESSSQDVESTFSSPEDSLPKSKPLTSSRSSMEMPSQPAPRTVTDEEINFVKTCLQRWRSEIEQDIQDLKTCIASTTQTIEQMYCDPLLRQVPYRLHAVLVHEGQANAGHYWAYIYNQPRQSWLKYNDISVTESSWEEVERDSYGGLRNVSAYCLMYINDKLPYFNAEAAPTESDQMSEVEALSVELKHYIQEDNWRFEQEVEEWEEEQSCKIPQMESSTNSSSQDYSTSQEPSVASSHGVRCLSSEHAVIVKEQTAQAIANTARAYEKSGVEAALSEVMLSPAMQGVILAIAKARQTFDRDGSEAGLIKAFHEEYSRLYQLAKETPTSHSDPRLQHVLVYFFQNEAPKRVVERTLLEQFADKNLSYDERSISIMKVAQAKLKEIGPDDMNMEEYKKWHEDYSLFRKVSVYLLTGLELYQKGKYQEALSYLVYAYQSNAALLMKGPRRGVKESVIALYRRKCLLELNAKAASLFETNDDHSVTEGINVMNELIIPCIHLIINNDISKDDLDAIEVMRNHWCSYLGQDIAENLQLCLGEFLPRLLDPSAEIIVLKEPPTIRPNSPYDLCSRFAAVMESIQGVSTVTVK
# Summary of the method: as §1
# Chain of USP24 (Q9UPU5 whole entry): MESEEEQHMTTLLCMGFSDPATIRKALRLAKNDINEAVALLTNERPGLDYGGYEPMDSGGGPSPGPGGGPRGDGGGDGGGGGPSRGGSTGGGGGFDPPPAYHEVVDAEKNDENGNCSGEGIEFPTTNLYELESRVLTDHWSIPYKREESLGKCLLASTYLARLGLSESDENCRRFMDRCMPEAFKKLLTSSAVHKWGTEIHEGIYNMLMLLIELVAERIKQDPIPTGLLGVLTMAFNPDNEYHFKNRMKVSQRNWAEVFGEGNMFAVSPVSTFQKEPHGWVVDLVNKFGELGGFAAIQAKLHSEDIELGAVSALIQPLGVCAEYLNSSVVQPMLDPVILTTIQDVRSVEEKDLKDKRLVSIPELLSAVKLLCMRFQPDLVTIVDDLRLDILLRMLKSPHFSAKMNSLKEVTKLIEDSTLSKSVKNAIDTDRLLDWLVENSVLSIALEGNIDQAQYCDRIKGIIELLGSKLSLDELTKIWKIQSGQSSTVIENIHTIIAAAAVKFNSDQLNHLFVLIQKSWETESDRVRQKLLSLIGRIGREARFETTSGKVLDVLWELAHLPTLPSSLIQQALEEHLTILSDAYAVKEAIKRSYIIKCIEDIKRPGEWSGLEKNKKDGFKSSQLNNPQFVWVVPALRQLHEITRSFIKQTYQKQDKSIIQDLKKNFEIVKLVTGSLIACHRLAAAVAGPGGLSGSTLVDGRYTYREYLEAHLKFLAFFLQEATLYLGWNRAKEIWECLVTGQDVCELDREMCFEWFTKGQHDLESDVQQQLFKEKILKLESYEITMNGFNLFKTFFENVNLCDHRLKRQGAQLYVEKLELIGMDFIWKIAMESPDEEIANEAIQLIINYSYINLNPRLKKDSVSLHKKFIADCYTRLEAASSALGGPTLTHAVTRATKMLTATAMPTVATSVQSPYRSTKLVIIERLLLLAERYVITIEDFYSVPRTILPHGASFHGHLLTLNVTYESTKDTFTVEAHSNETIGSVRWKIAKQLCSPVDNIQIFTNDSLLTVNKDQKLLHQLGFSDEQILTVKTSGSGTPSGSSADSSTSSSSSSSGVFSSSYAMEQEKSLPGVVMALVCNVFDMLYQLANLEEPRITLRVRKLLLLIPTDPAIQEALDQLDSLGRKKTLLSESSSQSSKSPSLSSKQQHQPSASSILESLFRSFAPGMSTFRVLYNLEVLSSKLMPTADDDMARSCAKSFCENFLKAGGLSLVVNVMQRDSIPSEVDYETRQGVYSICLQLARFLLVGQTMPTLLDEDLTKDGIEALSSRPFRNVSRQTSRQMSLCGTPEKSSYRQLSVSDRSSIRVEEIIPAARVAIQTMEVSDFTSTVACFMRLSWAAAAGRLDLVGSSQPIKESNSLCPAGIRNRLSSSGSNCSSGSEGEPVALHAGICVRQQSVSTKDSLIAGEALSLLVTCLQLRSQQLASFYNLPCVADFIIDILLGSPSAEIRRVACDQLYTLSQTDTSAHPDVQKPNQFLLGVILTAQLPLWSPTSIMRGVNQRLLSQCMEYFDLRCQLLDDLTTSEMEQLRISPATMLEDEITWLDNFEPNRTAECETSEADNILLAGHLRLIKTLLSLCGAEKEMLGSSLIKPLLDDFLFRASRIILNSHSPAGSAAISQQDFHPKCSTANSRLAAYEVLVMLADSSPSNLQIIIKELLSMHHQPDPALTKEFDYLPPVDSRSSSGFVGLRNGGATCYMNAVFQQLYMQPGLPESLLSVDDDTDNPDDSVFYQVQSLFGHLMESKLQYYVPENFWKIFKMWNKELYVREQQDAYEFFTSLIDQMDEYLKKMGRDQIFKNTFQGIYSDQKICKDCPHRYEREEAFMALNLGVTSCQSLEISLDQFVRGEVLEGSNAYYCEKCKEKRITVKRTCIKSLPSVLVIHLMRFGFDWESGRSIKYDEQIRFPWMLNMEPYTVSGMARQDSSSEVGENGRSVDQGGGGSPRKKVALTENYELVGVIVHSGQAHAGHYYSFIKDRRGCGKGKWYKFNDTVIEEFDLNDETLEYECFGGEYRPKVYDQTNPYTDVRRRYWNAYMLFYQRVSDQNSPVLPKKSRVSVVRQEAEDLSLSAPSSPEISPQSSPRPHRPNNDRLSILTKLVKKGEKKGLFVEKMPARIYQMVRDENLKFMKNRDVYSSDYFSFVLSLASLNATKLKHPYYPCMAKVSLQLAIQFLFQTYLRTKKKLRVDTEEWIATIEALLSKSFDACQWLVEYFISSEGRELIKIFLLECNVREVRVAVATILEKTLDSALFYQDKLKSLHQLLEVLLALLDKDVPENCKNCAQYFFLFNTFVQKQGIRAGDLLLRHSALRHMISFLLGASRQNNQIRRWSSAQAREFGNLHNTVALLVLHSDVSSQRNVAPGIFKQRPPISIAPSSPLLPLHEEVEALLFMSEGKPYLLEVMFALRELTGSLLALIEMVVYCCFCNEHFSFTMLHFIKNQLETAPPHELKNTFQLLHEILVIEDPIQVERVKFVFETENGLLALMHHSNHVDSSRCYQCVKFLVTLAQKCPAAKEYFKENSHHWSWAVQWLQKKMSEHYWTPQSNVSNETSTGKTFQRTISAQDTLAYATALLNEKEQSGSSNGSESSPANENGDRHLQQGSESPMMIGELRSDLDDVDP
structure (smiles),measurement,setting,value
Cc1ccc(C)c(NC(=O)CCl)c1,log2 ratio of Biotin-Ahx-Ub-VS probe labelling,USP19,-0.203
same,log2 ratio of Biotin-Ahx-Ub-VS probe labelling,USP22,-0.27
same,log2 ratio of Biotin-Ahx-Ub-VS probe labelling,USP24,-0.729
same,log2 ratio of Biotin-Ahx-Ub-VS probe labelling,USP25,-1.41 (active)
same,log2 ratio of Biotin-Ahx-Ub-VS probe labelling,USP28,-1.56 (active)
